Measured values as given in PubChem BioAssay AID1259421 (Broad Institute, 2018).
“And” between values parts separate entries of the source, which are not always exact repeats. Identical values can stand only once. The campaign covered roughly 6,400 compounds. About 610 (9.5%) were called active. Cut-off read from the data, not from the text of the source: active = activity change below about -70%; inconclusive = no clear call, values can overlap the other calls; inactive = above that. This excerpt belongs to a sample that is enriched for actives. Some compounds were tested as several samples or in several runs, with calls that do not always agree.

Experiment: T. gondii ME49Luc in HeLa cells, luciferase assay, 72 h, no IFN-y (AID 1259421)
Conditions: stronger effect = lower value, concentration not given here

Compound	activity change, negative = inhibition
CN(C)[C@@H](CCOc1cccc2ccccc12)c1ccccc1	16.9% (inactive)
COc1ccc(CCN(C)CCCOc2ccc(S(=O)(=O)c3c(C(C)C)c4ccccc4n3C)cc2)cc1OC	-76.5% (active)
COc1cc(N2CCC(N3CCN(C)CC3)CC2)ccc1Nc1ncnc(Nc2ccccc2S(=O)(=O)C(C)C)n1	-35.3% (inactive)
O=C(N/N=C/c1ccccc1O)c1ccccc1O	-88% (active) and -86.5% (active)
COc1ccc(CN(CCN(C)C)c2ccccn2)cc1	18% (inactive) and 6.75% (inactive)
COc1cccc(CCc2ccccc2OCC[C@@H]2C[C@@H](O)CN2C)c1	-6.08% (inactive) and -38.5% (inactive)
CC(=O)OCC(=O)[C@@]1(O)CCC2C3CCC4=CC(=O)CC[C@]4(C)C3C(=O)C[C@@]21C (stereo partly specified)	-24.8% (inactive)
COc1cccc(OC)c1-c1ccc(C[C@H](NC(=O)c2c(Cl)cccc2Cl)C(=O)O)cc1	4.91% (inactive)
c1ccc(Cn2c(N3CCNCC3)nc3ccccc32)cc1	6.11% (inactive)
N[C@@H](CSS(=O)(=O)O)C(=O)O	14.6% (inactive)
NC(=S)N/N=C/c1ncccc1N	-83.2% (active)
CC(=O)NC(Cc1ccccc1)C(=O)O (stereo unspecified)	20.2% (inactive)
CO[C@@H]1[C@H](N(C)C(=O)c2ccccc2)C[C@H]2O[C@]1(C)n1c3ccccc3c3c4c(c5c6ccccc6n2c5c31)C(=O)NC4	-86.8% (active)
CO[C@H]1CC(O[C@@H]2/C(C)=C/C[C@@H]3C[C@@H](C[C@]4(C=C[C@H](C)[C@@H](C5CCCCC5)O4)O3)OC(=O)[C@@H]3C=C(C)[C@@H](O)[C@H]4OC/C(=C\C=C\[C@@H]2C)[C@]43O)O[C@@H](C)C1O[C@H]1C[C@H](OC)[C@@H](O)[C@H](C)O1 (stereo partly specified)	-62.7% (inactive)
C[C@@H]1O[C@@H](O[C@H]2[C@H](Oc3cc(O)c4c(=O)cc(-c5ccc(O)cc5)oc4c3)O[C@H](CO)[C@@H](O)[C@@H]2O)[C@H](O)[C@H](O)[C@H]1O	5.34% (inactive)
CC(C)C(=O)Nc1ccc([N+](=O)[O-])c(C(F)(F)F)c1	12.9% (inactive)
O=C(Nc1c(-c2cccs2)nc2ccccn12)c1ccc(Cl)cc1	6.95% (inactive)
CN(C)Cc1c(C(=O)NCCOc2ccc(C(=O)NO)cc2)oc2ccccc12	-78.9% (active)
c1ncc(CC2CCNCC2)[nH]1	9.05% (inactive) and 12.6% (inactive)
CC1(C)C(=O)[C@@H]2C[C@@]3(O)C4=CC(=O)O[C@@H](c5ccoc5)[C@]4(C)CCC3[C@@](C)(C2=O)[C@H]1CC(=O)O (stereo partly specified)	0.589% (inactive)
CC(C)c1ccc2c(c1)CCC1[C@](C)(CN)CCC[C@]21C (stereo partly specified)	3.16% (inactive)
COC1CC2CCC(C)C(O)(O2)C(=O)C(=O)N2CCCCC2C(=O)OC(C(C)CC2CCC(O)C(OC)C2)CC(=O)C(C)/C=C(\C)C(O)C(OC)C(=O)C(C)CC(C)/C=C/C=C/C=C/1C (stereo unspecified)	5.34% (inactive) and -8.87% (inactive)
C/C(=N\NC(=S)N1CCC1)c1ccccn1	-84.6% (active)

Compound	activity change, negative = inhibition
O[n+]1ccccc1[S-].O[n+]1ccccc1[S-].[Zn+2]	-66.7% (inactive)
COCC(=O)NC/C=C/c1ccc2ncnc(Nc3ccc(Oc4ccc(C)nc4)c(C)c3)c2c1	-85.5% (active)
CCC(C)C(=O)O[C@H]1C[C@H](O)C=C2C=C[C@H](C)[C@H](CC[C@@H](O)C[C@@H](O)CC(=O)O)C21 (stereo partly specified)	4.96% (inactive)
CC(=O)N1CCN(CCOc2ccc(C3CCN(C4=Nn5c(nnc5C(F)(F)F)CC4)CC3)cc2)CC1	7.85% (inactive)
COc1ccccc1N1CCN(CC2CN3C(=O)N(C)c4ccccc4C3=N2)CC1 (stereo unspecified)	1.95% (inactive)
c1ccc(-c2nc3ccccc3[nH]2)cc1	279% (inactive)
Cc1cccc(-c2[nH]ncc2-c2ccc3ncccc3n2)n1	-16% (inactive)
c1ccc2c(c1)CCCc1cc(NCCN3CCOCC3)nnc1-2	12.2% (inactive)
CC(=O)O[C@@]12CO[C@@H]1C[C@H](O)[C@@]1(C)C(=O)[C@H](O)C3=C(C)[C@@H](OC(=O)[C@H](O)[C@@H](NC(=O)OC(C)(C)C)c4ccccc4)C[C@@](O)([C@@H](OC(=O)c4ccccc4)C12)C3(C)C (stereo partly specified)	-80.2% (active)
CCOc1ccc(Cc2cc([C@@H]3O[C@H](CO)[C@@H](O)[C@H](O)[C@H]3O)ccc2Cl)cc1	4.88% (inactive) and 10.3% (inactive)
COc1ccc(-c2oc3cc(OC)c(OC)c(OC)c3c(=O)c2OC)cc1	-3.53% (inactive)
CC(C)Cc1ccc([C@@H](C)C(=O)NS(C)(=O)=O)cc1	0.904% (inactive)
FC(F)(F)c1ccccc1-n1ccnc1	-1.27% (inactive)
OC1CCC(Nc2ncc3nc(Nc4c(F)cc(F)cc4F)n([C@H]4CCOC4)c3n2)CC1 (stereo partly specified)	-77.1% (active)
O=C(O)CC/C=C/CC1COC(c2ccccc2Cl)OC1c1ccccc1O (stereo unspecified)	11.4% (inactive)
CCCCC[C@H](O)/C=C/[C@@H]1[C@H]2C/C(=C/CCCC(=O)O)O[C@H]2C[C@H]1O	13.9% (inactive)
COC(=O)Nc1nc2ccc(Sc3ccccc3)cc2[nH]1	-42.3% (inactive) and -3.74% (inactive) and -73.8% (active)
N[C@@H]1c2cccnc2[C@H](OC(=O)N2CCC(n3c(=O)[nH]c4ncccc43)CC2)CC[C@H]1c1cccc(F)c1F	-1.69% (inactive)
COc1cc2c(cc1-c1c(C)noc1C)ncc1[nH]c(=O)n([C@H](C)c3ccccn3)c12	-91.9% (active)
C=COCC(F)(F)F	2.78% (inactive)
Oc1ccc(-c2nc(-c3ccc(F)cc3)c(-c3ccncc3)[nH]2)cc1	-91.7% (active) and -92.7% (active)
Cc1ccc(OCC(O)C(C)NC(C)C)c2c1CCC2 (stereo unspecified)	14.3% (inactive)
CC(C)=CCCC(C)(OC1OC(COC2OC(CO)C(O)C2O)C(O)C(O)C1O)C1CCC2(C)C1C(O)CC1C3(C)CCC(OC4OC(CO)C(O)C(O)C4OC4OC(CO)C(O)C(O)C4O)C(C)(C)C3CCC12C (stereo unspecified)	4.49% (inactive)
